From PubChem BioAssay (NCATS)
Where “and” joins values, the source holds several entries; their conditions need not be identical. Identical values can stand only once. Results filed as inconclusive are left out. Where a call stands in place of a potency, no number is given. Calls of active or inactive are those of the source. Unless noted, the call rests on the fitted dose curve; in most records, active means well fitted curve in the direction sought with a large enough effect; inconclusive means small, poorly fitted or top-dose-only effect, or another doubt; inactive means no such curve, though single readings can be large; an effect the other way counts as inactive or inconclusive.

Columns and labels:
[1] = target: Cytochrome P450 3A4 (Homo sapiens) (UniProt P08684); assay: qHTS Assay for Inhibitors and Substrates of Cytochrome P450 3A4 (AID 884); further: series mostly up to about 57 µM; nearly all actives have a fitted effect of over 50% in size
Cytochrome P450 3A4 (Homo sapiens), sequence (P08684 whole entry, looked up): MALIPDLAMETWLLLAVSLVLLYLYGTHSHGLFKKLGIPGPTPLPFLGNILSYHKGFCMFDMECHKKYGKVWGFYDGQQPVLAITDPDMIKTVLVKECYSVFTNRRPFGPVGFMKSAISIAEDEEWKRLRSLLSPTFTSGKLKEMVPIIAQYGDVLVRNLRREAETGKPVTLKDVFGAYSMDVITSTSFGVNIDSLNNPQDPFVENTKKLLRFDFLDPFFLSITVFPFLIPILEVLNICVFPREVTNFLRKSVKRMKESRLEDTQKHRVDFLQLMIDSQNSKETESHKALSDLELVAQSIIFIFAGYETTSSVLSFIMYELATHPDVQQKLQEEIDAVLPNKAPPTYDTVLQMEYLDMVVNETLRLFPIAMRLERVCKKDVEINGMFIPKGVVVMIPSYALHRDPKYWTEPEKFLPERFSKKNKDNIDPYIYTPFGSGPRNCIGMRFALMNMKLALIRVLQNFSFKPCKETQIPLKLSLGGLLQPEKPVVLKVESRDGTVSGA
How it was run: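 Luminescent readout of luciferin produced by CYP3A4 (20 nM) dealkylation of Luciferin-PPXE, 25 uM (its KM). NADPH-driven reaction ran 60 min at RT after 10 min compound preincubation; data scaled to 57 uM ketoconazole as 100% inhibition.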

[2] = Cell Viability - LYMP2-003 (AID 965);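 further: cells exposed to compounds for 24 h before reading; nearly all actives have a fitted effect of over 50% in size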
How it was run: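 Human lymphoblastoid LYMP2-003 cells, 2500/well, exposed to compounds for 24 h at 37 C in complete medium. Viability read as intracellular ATP by CellTiter-Glo luminescence; AC50 from Hill-equation fits of qHTS concentration-response data.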

[3] = Cell Viability - LYMP2-020 (AID 986); further: series mostly up to about 92 µM; nearly all actives have a fitted effect of over 55% in size
How it was run: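 Cells at 2500 per well receive a 24 hr compound exposure at 37 C. Viability is measured as ATP-dependent luciferase luminescence, with AC50 modeled from qHTS concentration-response curves.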

[4] = target: Bile acid receptor (Homo sapiens) (UniProt Q96RI1); assay: qHTS assay for small molecule antagonists of farnesoid X receptor signaling (AID 588526; calls by dose curve)
Bile acid receptor (Homo sapiens), sequence (Q96RI1 whole entry, looked up): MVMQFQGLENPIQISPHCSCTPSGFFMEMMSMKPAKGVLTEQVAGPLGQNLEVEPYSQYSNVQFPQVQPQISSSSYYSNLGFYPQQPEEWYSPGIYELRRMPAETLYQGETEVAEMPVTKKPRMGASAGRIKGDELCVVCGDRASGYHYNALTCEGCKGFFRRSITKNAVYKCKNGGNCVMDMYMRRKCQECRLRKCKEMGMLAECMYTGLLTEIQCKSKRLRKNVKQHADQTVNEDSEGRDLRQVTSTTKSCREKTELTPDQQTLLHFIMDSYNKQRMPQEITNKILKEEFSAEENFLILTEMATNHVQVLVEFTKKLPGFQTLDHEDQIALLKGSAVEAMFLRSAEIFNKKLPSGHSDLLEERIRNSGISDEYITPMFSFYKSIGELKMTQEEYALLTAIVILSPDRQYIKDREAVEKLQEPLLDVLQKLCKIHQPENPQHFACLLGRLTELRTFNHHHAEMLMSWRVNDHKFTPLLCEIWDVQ
How it was run: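 Beta-lactamase reporter antagonist mode: HEK293T FXR-UAS-bla cells, titrated compound, CDCA stimulation, 16 h 37 C, CCF4 dye 2 h RT. Data normalized to CDCA 50 uM and DMSO; Hill-fit IC50.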

[5] = target: Glucocorticoid receptor (Homo sapiens) (UniProt P04150); assay: qHTS assay for small molecule agonists of glucocorticoid receptor signaling (AID 588532; active means well fitted curve in the direction sought with a large enough effect in the signal ratio, with a control signal flat; the % refers to the signal ratio); details: HeLa MMTV-bla, beta-lactamase ratio, agonist, 18 h; stronger effect = higher value; percent of dexamethasone control, DMSO zero
Glucocorticoid receptor (Homo sapiens), sequence (P04150 whole entry, looked up): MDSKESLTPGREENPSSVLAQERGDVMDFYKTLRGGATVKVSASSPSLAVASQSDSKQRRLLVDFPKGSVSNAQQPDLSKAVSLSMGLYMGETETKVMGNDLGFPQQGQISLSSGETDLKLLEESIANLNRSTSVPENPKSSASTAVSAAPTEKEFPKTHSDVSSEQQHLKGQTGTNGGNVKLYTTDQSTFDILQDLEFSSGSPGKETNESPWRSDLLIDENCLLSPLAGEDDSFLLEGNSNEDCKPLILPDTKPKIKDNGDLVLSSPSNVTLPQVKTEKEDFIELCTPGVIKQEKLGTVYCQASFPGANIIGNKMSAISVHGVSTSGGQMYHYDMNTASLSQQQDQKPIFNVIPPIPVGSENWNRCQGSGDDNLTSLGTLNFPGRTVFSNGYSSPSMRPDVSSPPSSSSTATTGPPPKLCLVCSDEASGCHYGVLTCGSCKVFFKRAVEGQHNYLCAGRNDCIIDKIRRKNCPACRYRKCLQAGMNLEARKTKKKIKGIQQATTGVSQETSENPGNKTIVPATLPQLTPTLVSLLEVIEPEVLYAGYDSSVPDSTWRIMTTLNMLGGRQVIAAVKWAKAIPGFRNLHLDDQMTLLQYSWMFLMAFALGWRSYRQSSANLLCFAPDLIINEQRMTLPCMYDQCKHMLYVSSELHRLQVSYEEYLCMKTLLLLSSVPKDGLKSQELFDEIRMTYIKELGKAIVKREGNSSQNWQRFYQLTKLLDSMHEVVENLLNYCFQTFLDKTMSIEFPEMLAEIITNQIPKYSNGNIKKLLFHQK
How it was run: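 Quantitative HTS using CellSensor MMTV-bla HeLa cells in charcoal/dextran-treated serum; compounds tested up to 92 uM. After 18 h at 37 C, CCF4 dye reported reporter induction.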

[6] = qHTS assay for small molecule antagonists of peroxisome proliferator-activated receptor delta signaling (AID 588535; active means well fitted inhibition curve with a large enough effect in the signal ratio, with a control signal flat, not every such curve was filed as active; the % refers to the signal ratio;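 on max response: cells co-treated with a PPAR-delta agonist as stimulator during compound exposure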); details: HEK293T PPARd-UAS-bla, beta-lactamase FRET ratio, 18 h; 460 nm channel
How it was run: (§1)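 Antagonist-mode qHTS using GeneBLAzer PPAR-delta-UAS-bla HEK293T cells; compound exposure 18 hrs at 37 C over a titration. Ratiometric CCF4 fluorescence at 460/530 nm; concentration-response points fitted to the Hill equation.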

[7] = target: Peroxisome proliferator-activated receptor delta (Homo sapiens) (UniProt Q03181); assay: as above
Peroxisome proliferator-activated receptor delta (Homo sapiens), sequence (Q03181 whole entry, looked up): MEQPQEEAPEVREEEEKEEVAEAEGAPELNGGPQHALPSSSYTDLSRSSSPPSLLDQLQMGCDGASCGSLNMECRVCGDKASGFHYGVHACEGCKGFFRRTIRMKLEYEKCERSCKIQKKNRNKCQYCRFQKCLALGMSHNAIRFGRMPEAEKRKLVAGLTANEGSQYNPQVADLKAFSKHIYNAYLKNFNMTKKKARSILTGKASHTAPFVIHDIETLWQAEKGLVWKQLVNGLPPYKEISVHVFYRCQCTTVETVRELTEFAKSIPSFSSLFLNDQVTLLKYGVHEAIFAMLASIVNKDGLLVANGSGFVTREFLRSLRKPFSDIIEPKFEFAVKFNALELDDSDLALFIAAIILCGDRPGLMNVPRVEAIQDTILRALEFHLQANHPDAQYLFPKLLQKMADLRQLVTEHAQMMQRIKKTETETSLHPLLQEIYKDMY
How it was run: as §1

[8] = target: Peroxisome proliferator-activated receptor gamma (Homo sapiens) (UniProt P37231); assay: qHTS assay for small molecule antagonists of peroxisome proliferator-activated receptor gamma signaling (AID 588537; active means well fitted inhibition curve with a large enough effect in the signal ratio, with a control signal flat, not every such curve was filed as active; the % refers to the signal ratio;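 further: reporter cells co-stimulated with 50 nM rosiglitazone agonist during compound treatment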)
Peroxisome proliferator-activated receptor gamma (Homo sapiens), sequence (P37231 whole entry, looked up): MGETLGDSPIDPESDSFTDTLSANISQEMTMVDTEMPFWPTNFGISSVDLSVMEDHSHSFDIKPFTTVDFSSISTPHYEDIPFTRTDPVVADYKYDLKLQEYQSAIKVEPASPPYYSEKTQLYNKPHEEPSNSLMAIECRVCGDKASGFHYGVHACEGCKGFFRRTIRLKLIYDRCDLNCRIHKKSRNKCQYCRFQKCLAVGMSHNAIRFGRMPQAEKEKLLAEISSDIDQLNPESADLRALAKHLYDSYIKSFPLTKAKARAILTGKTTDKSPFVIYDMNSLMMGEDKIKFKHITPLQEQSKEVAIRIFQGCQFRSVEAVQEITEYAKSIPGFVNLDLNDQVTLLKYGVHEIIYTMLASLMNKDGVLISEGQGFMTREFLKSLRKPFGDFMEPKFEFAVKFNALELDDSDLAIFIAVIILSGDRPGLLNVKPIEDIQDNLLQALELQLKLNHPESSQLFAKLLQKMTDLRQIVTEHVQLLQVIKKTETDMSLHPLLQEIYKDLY
How it was run: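 Cell-based beta-lactamase assay; GW9662 served as the antagonist control. Stimulation used rosiglitazone, final 50 nM, 16 h, 37 C.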

[9] = target: Vitamin D3 receptor (Homo sapiens) (UniProt P11473); assay: qHTS assay for small molecule antagonists of vitamin D receptor signaling (AID 588541; calls by dose curve;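 further: receptor activated by calcitriol during compound treatment; series mostly up to about 77 µM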)
Vitamin D3 receptor (Homo sapiens), sequence (P11473 whole entry, looked up): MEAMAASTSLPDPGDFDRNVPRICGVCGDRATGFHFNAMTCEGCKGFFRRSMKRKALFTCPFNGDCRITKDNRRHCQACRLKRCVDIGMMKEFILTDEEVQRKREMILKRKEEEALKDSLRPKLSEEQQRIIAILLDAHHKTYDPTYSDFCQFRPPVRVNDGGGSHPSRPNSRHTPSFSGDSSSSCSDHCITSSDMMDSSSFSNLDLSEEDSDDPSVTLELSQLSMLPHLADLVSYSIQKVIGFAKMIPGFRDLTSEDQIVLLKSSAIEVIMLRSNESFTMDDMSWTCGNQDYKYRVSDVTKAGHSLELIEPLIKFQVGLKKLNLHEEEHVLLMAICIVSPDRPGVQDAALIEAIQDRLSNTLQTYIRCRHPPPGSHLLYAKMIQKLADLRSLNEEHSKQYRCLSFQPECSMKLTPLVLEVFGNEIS
How it was run: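 Antagonist-mode beta-lactamase reporter assay: HEK293T VDR-UAS-bla cells were exposed to titrated compound alongside 1-alpha,25-dihydroxyvitamin D3 at 3 nM final for 16 h. Values were normalized to the 50 nM agonist control and DMSO basal, with IC50 and efficacy from Hill equation fits.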

[10] = target: Vitamin D3 receptor (Homo sapiens) (UniProt P11473); assay: qHTS assay for small molecule agonists of vitamin D receptor signaling (AID 588543; calls by dose curve)
How it was run: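 VDR-UAS-bla HEK293T cells, 2000/well, 2% charcoal-stripped FBS; compound titration 16 h at 37 C; CCF4 beta-lactamase ratio read. Normalized to 50 nM 1-alpha,25-dihydroxyvitamin D3 (100%) and DMSO; Hill fit gives EC50, efficacy.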

[11] = qHTS assay for small molecule agonists of the antioxidant response element (ARE) signaling pathway (AID 651741; active means well fitted activation curve with a large enough effect in the signal ratio; the % refers to the signal ratio)
How it was run: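 Agonist activity is measured as ARE-driven beta-lactamase expression in a stable HepG2 reporter line, using 16 h compound treatment at 37 C and a FRET substrate fluorescence readout after 2 h.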

[12] = qHTS assay for small molecule activators of the nuclear factor-kappa B (NF-kB) signaling pathway (AID 651749; active means well fitted activation curve with a large enough effect in the signal ratio; the % refers to the signal ratio; further: series mostly up to about 77 µM); details: NF-kB-bla ME-180 cells, beta-lactamase FRET ratio, 16 h; activation: stronger effect = higher value
How it was run: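 FRET-based beta-lactamase detection in ME-180 cells reports NF-kB response-element-driven transcription following overnight (16 hr) compound treatment.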

[13] = Cell Viability - LYMP1-002 - Assay at 40 hr (AID 994); further: nearly all actives have a fitted effect of over 60% in size
How it was run: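 Concentration-dependent ATP loss after 40 hr treatment at 37 C defined toxicity; AC50 values were obtained by fitting the standard Hill equation.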

[14] = qHTS assay for small molecule activators of the p53 signaling pathway (AID 651743; active means well fitted activation curve with a large enough effect in the signal ratio, not every such curve was filed as active; the % refers to the signal ratio; further: series mostly up to about 92 µM); details: HCT-116 p53RE-bla, beta-lactamase FRET ratio, 16 h; activation: stronger effect = higher value
How it was run: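 A beta-lactamase reporter under p53 response element control, stably carried by HCT-116 cells, reported pathway activation. Test compounds were applied for 16 hours at 37 C, and fluorescence was measured 2 hours after adding the B/G FRET substrate.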

[15] = target: Nuclear receptor subfamily 1 group I member 2 (Rattus norvegicus) (UniProt Q9R1A7); assay: qHTS assay for small molecule activators of the rat pregnane X receptor (rPXR) signaling pathway (AID 651751; call rule not given here); details: rPXR reporter cells, luciferase (One-Glo), 24 h
Nuclear receptor subfamily 1 group I member 2 (Rattus norvegicus), sequence (Q9R1A7 whole entry, looked up): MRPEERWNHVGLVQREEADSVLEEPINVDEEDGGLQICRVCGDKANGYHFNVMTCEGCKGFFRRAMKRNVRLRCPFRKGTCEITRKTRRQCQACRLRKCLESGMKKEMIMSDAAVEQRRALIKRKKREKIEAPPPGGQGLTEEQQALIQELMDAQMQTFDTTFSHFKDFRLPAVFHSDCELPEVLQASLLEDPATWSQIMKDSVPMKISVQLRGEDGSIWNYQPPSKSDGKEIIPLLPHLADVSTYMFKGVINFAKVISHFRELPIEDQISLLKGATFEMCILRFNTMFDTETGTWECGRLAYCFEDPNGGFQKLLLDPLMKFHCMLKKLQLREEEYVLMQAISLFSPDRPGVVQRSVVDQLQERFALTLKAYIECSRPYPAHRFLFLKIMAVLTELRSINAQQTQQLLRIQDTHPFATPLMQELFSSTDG

[16] = qHTS assay for small molecule activators of the human pregnane X receptor (PXR) signaling pathway (AID 720659; call rule not given here)
[17] = MultiTox-Fluor Cytotoxicity Assay - LYMP1-001 - Live Cells (AID 947)
[18] = Cellular Toxicity (caspase-3) HUV-EC-C (AID 656)
How it was run: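 HUV-EC-C cells (1000/well) in complete medium, compound-treated 16 h at 37 °C; caspase-3/7 activity read by Caspase-Glo 3/7 luminescence. Normalized to DMSO (basal) and 100 uM tamoxifen (100%); AC50 from Hill-equation concentration-response fits.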

[19] = Cell Viability - LYMP2-015 (AID 971); further: nearly all actives have a fitted effect of over 55% in size
How it was run: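 AC50 values reflect Hill-model fits of ATP-based luminescence (CellTiter-Glo) from a human lymphoblastoid line, 2500 cells/well, treated 24 hr at 37 C.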

SMILES	Potency [1]	Potency [2]	Potency [3]	outcome [4]	activation [5]	max response [6]	Potency [7]	Potency [8]	outcome [9]	outcome [10]	Potency [11]	activation [12]	Potency [13]	activation [14]	max response [15]	outcome [16]	Potency [17]	outcome [18]	Potency [19]
NC(=S)Nc1ccccc1	inactive	inactive	inactive	inactive	11.7% (inactive)	-9.7% and -15%	inactive	inactive	inactive	inactive	inactive	-0.0044% (inactive) and -1.03% (inactive) and -0.459% (inactive)	–	–	–	–	–	–	–
c1nc[nH]n1	–	–	inactive	inactive	11.9% (inactive)	-9.48%	inactive	–	inactive	inactive	–	0.14% (inactive)	inactive	-1.22% (inactive)	0.756% (inactive)	inactive	–	–	–
C=CC1CC=CCC1 (configuration not stated)	inactive	inactive	inactive	inactive	-1.79% (inactive) and -4.91% (inactive)	33.6% and -2.58%	inactive	inactive	inactive	inactive	inactive	0.91% (inactive) and -0.814% (inactive)	inactive	-3.44% (inactive)	-0.819% (inactive) and 2.71% (inactive)	inactive	inactive	–	–
O=[N+]([O-])c1ccc(Cl)c(Cl)c1	inactive	–	inactive	inactive	0.986% (inactive)	–	–	inactive	inactive	inactive	–	-0.387% (inactive)	inactive	–	0.633% (inactive)	inactive	inactive	inactive	inactive
Nc1ccc(Br)cc1	inactive	inactive	inactive	inactive	-2.07% (inactive)	–	–	–	–	–	–	-0.0985% (inactive)	inactive	-1.91% (inactive)	-3.71% (inactive)	inactive	–	inactive	inactive
CCCC(=O)Cl	inactive	–	inactive	inactive	7.24% (inactive)	–	–	inactive	inactive	inactive	–	-0.622% (inactive)	inactive	-0.024% (inactive)	-1.41% (inactive)	inactive	inactive	–	inactive
c1ccc2c(c1)CCCC2	inactive	inactive	inactive	inactive	3.9% (inactive)	–	–	–	inactive	inactive	inactive	-0.796% (inactive)	–	2.11% (inactive)	-0.477% (inactive)	inactive	–	–	–
C=CC(=O)OCC	inactive	inactive	inactive	inactive	2.08% (inactive)	26.1%	inactive	inactive	–	–	inactive	–	inactive	–	-4.65% (inactive)	inactive	inactive	–	inactive
Cc1cccc([N+](=O)[O-])c1	inactive	inactive	inactive	inactive	4.17% (inactive) and -5.85% (inactive)	12.7% and -9.62%	inactive	inactive	inactive	inactive	inactive	-0.494% (inactive) and -2.2% (inactive)	–	-0.671% (inactive)	–	–	–	–	inactive
CCSC(=O)Cl	–	–	–	inactive	17.3% (inactive)	–	–	inactive	inactive	inactive	inactive	-1.04% (inactive)	–	-1.99% (inactive)	4.31% (inactive)	inactive	–	–	–
C1CCC2CCCCC2C1 (configuration not stated)	inactive	–	inactive	inactive	11.1% (inactive)	-10.8%	inactive	inactive	inactive	inactive	–	–	inactive	-0.562% (inactive)	1.72% (inactive)	inactive	inactive	inactive	inactive
